Bioassay records as filed in PubChem BioAssay.
LYPLA2 inh: counter-screen for PME1 inhibitors: inhibitors of human LYPLA2 | O95372 | recombinant LYPLA2, FP-Rh probe fluorescence polarization | inhibition, % at 5.9 µM | 0.38% of 320,000 active;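 active means inhibition above the screen-wide mean plus 3 SD, limit set per campaign, cut at about 26% in these data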
Target sequence (O95372 whole entry, looked up): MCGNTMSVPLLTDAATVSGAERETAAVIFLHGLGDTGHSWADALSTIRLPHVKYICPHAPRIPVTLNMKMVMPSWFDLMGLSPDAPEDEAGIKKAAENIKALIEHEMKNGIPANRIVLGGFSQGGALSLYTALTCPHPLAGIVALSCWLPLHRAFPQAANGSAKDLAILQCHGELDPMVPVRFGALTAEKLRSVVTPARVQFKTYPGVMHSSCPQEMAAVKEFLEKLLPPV
Fam108B inh: blocks mouse Fam108B hydrolase in RBBP9 counter-screen; recombinant Fam108B, FP-Rh probe fluorescence polarization; inhibition, % at 9.51 µM; AID 1947; 0.33% of 300,000 active;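 active means inhibition above the screen mean inhibition plus 3 SD, computed separately per campaign, cut at about 18% in these data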;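 further: inhibitors lower polarization as less probe binds the enzyme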
GSTO1 counter: counter-screen for RBBP9 inhibitors: inhibitors of human GSTO1 | P78417 | recombinant GSTO1, activity-based probe fluorescence polarization | inhibition, % at 5.96 µM | 1.1% of 300,000 active;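 active means inhibition above the campaign mean inhibition plus 3 SD, cut at about 35% in these data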
Target sequence (P78417 whole entry, looked up): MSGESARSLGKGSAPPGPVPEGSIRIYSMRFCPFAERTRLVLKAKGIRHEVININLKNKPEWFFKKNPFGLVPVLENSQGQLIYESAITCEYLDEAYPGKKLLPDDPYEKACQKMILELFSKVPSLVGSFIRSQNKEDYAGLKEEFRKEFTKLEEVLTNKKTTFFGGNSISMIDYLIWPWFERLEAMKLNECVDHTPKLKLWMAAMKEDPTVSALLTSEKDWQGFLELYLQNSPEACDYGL
LYPLA1 inh: LYPLA1 (human) inhibition in PME1 counter-screen. O75608. recombinant LYPLA1, FP-Rh probe fluorescence polarization. inhibition, % at 5.9 µM. 0.16% of 320,000 active. AID 2174;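 active means inhibition above the mean of all tested compounds plus 3 SD, set per campaign, cut at about 14% in these data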;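 further: inhibitors block serine hydrolase probe labeling of LYPLA1 so polarization falls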
PREPL inh: inhibitors of human prolyl oligopeptidase-like enzyme PREPL | Q4J6C6 | recombinant PREPL, fluorescence polarization activity-based probe | inhibition, % at 5.96 µM | 0.68% of 320,000 active | AID 2751; in the data active means inhibition above about 43%
PME-1 inh: PME-1 (human) inhibition; Q9Y570; recombinant PME-1, FP-Rh probe fluorescence polarization; inhibition, % at 5.9 µM; 0.53% of 320,000 active;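 active means inhibition above the campaign mean of all compounds plus 3 SD, cut at about 26% in these data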;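 further: competitive labeling of PME-1 active site by serine hydrolase directed probe; inhibitors block probe labeling so polarization falls and inhibition rises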
Large screens that a line does not name were inactive. Only some compounds are listed: those with a hit (about 1.9% of all), similar ones and a draw of the others.

COc1cc(C(=O)c2nccc3cc(OC)c(OC)cc23)c([N+](=O)[O-])cc1OC	GSTO1 counter 55.3
O=C(NC(=S)NC1CCCCC1)c1ccc(F)cc1	none
COc1ccc(-c2csc3nc(C(C)(C)C)oc(=O)c23)cc1OC	none
O=C(COc1cccnc1[N+](=O)[O-])c1ccc(Cl)s1	GSTO1 counter 35.4
Cc1cc(N2CCOCC2)nc2ccc(NC(=O)CCC(=O)N3CCN(c4ccccc4)CC3)cc12	none
COc1ccc(/C=C2\SC(=O)N(CC(=O)NNC(=O)c3ccccc3O)C2=O)cc1OC	GSTO1 counter 38.0
COc1ccc(-c2c[n+]3c4n2CCCCC4=C(c2ccc(Br)cc2)C3)cc1	PREPL inh 49
CCOc1ccc(NC(=S)NNc2ccnc3cc(Cl)ccc23)cc1	PME-1 inh 38.4
COc1ccc(C(CNC(=O)c2cccc(S(=O)(=O)NCc3ccccc3)c2)N(C)C)cc1 (stereo not given)	none
CCC(=O)N1N=C(c2cccs2)CC1c1ccc(C)cc1 (stereo not given)	none
CCn1cc(CNC(=O)c2ccc3nc(Cc4ccc(OC)cc4)oc3c2)cn1	none
Cc1ccc(N(CC2CO2)S(=O)(=O)c2ccc(C)cc2)cc1 (stereo not given)	GSTO1 counter 74
COc1ccc(Nc2ncnc3sc(-c4ccccc4)cc23)cc1	PME-1 inh 34
COc1cccc(C(=O)C2CCCN(Cc3c(C)n(C)n(-c4ccccc4)c3=O)C2)c1 (stereo not given)	none
CCOc1ccccc1NC(C)C(=O)NC(=O)NC1CCCCC1 (stereo not given)	none (no result: Fam108B inh, GSTO1 counter)
Cc1ccc(N=Nc2c(N)nn(-c3ccccc3)c2N)cc1	PREPL inh 62.3
Fc1cccc2sc(Nc3nc4cc5c(cc4s3)OCCO5)nc12	PME-1 inh 66.8
CCN(CC)c1ccc(S(=O)(=O)N2CCOCC2)cc1NC(=O)CN1CCN(Cc2ccccc2)CC1	PME-1 inh 59
CC1=NN(c2ccc(S(=O)(=O)O)cc2Cl)C(=O)C1	none
O=[N+]([O-])c1ccccc1NC(=S)N/N=C/c1ccc(O)c(O)c1	GSTO1 counter 50.1, PME-1 inh 27.5
O=[N+]([O-])c1ccccc1N/N=C/c1c[nH]c2ccccc12	PME-1 inh 50
Oc1c(Br)cc(Br)cc1/C=N/n1c(-c2ccccc2)n[nH]c1=S	none
COc1cc(C2C(C#N)=C(N)Oc3n[nH]c(-c4cccs4)c32)cc(OC)c1O (stereo not given)	GSTO1 counter 35.5
Cc1cc(C)n(CCNS(=O)(=O)c2ccc(C)c(C)c2)n1	none
Cc1ccccc1-c1nnc(SCCOc2ccc3c(C)cc(=O)oc3c2)o1	GSTO1 counter 36
CCc1ccc(S(=O)(=O)Nc2cc(SCC(=O)O)c(O)c3ccccc23)cc1	GSTO1 counter 84
CC1=NN(C(N)=S)C(=O)C1N=Nc1ccccc1C(=O)O (stereo not given)	none
COC/C=C/C1=CC2=CC(=O)C(C)(O)C(=O)C2=CO1 (stereo not given)	GSTO1 counter 42
CCN(CC)S(=O)(=O)c1ccc(N2CCOCC2)c(NC(=O)COc2ccccc2)c1	none
O=C(Nc1ccccc1F)Nc1ccccc1F	none
O=C(CN1CCN(c2ccc(C(F)(F)F)cn2)CC1)NCc1ccc2c(c1)OCO2	none
COc1cc2c(cc1NC(=O)CCC(=O)O)oc1ccccc12	none
COc1cccc(C2CC(c3cccc(OC)c3)n3nc(N)nc3N2)c1 (stereo not given)	none
O=C(O)C1CCCCN1C(=O)c1cc2c(s1)CCCCC2 (stereo not given)	none (no result: Fam108B inh, GSTO1 counter)
Nc1ccc(C(=O)O)cc1	none
COc1ccc(N2CCN(C(=O)Cn3cnc4c3c(=O)n(C)c(=O)n4C)CC2)cc1	none
COC(=O)c1ccc(Cn2nnc3c(=O)[nH]c(C4CCN(S(=O)(=O)c5ccc(F)cc5)CC4)nc32)cc1	PME-1 inh 36
Fc1cc(F)c2nc(Nc3nc4cc5c(cc4s3)OCO5)sc2c1	PME-1 inh 48.6
Nc1ccc2nc(SCc3ccccc3F)sc2c1	none
Oc1ccc(-c2cnc(-c3ccc(O)cc3)nc2)cc1	PME-1 inh 35.7
COc1ccc(Nc2ccnc3ccccc23)cc1	none
CCCn1c(N)c(C(=O)CN(C)CC(=O)Nc2ccccc2CC)c(=O)[nH]c1=O	PME-1 inh 33 (no result: Fam108B inh, GSTO1 counter)
CC(=O)c1c(OC(=O)c2ccc(C)cc2)c2ccccc2n1C	none
COC(=O)C1CSC(C(=O)OC)N1C(=O)CN1CCN(c2ccc(OC)cc2)CC1 (stereo not given)	none
Oc1[nH]c2ccccc2c1N=Nc1ncnc2c1oc1ccccc12	PME-1 inh 30
Cc1nnc(NC(=O)CSc2nc3ccccc3o2)s1	GSTO1 counter 37.4
CC(C)[C@H](NC(=O)c1ccccc1)C(=O)OCC(=O)NCc1ccc2c(c1)OCO2	none (no result: LYPLA2 inh, Fam108B inh, GSTO1 counter, LYPLA1 inh, PME-1 inh)
Cc1ccc(N(CCC(=O)O)S(=O)(=O)c2ccc(C)cc2)cc1	none
Cc1ccc2[nH]c3c(=O)n(CC(=O)NCc4ccco4)ncc3c2c1	GSTO1 counter 36.2
O=C1Nc2ccccc2/C1=N\N=C\C1=C(N2CCOCC2)C(=C\c2ccccc2)/CC1	PME-1 inh 31
COc1ccc(-c2noc(CNS(=O)(=O)c3ccc(NC(C)=O)cc3)n2)cc1	GSTO1 counter 37
O=C(CSc1nnc(SCc2cccc3ccccc23)s1)N/N=C/c1c[nH]c2ccccc12	Fam108B inh 33.5, PME-1 inh 26.4
Cc1cccc(N2N=C(C(=O)Nc3nc(C)cs3)CCC2=O)c1	none
C=CCSC1=N/C(=C\c2cc(OCC)c(OC(C)=O)c([N+](=O)[O-])c2)C(=O)S1	PME-1 inh 64.4
C=C1C(C(=O)Nc2cccc(OC)c2)C1C(=O)Nc1cccc(OC)c1 (stereo not given)	none
CC1CCCCN1S(=O)(=O)c1cnc(Cl)c(Br)c1 (stereo not given)	GSTO1 counter 71
CCOc1ccccc1/C=C(\C#N)C(=O)Nc1cccc(C(=O)O)c1	PME-1 inh 142
CCCN(N=Nc1cccc([N+](=O)[O-])c1)c1cccc([N+](=O)[O-])c1	none
O=C1[C@@H]2Cc3c([nH]c4ccccc34)CN2C(=O)CN1CCO	none
COc1c(O)c(O)c2oc(-c3ccccc3)cc(=O)c2c1OC	none
Cn1c(=O)oc2cc(S(=O)(=O)NCCc3ccccc3)ccc21	GSTO1 counter 35
O=C(CCNS(=O)(=O)c1cccc2nonc12)N1CCN(c2cccc(Cl)c2)CC1	LYPLA2 inh 48
CC1Cc2ccccc2N1CC(=O)NC(=O)NC1CCCCC1 (stereo not given)	none
COCCCNC(=O)/C(C#N)=C/c1ccc(OCC(=O)O)c(OC)c1	GSTO1 counter 41.0
